Whole data set: some 33,000 sequences, median “e-score” near -0.053, cut for the highest 2% near 0.38. What follows is part of a selection rich in the highest values, with near analogues and random picks from the rest.

This test has as its target T1, SIX1 homeodomain (reference allele) (human, UniProt Q15475 108-198).
T1 sequence: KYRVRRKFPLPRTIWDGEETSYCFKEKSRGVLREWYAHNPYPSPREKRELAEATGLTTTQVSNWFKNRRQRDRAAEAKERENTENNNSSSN
Briefly: universal protein binding microarray; Universal all-10-mer PBM (8x60K, AMADID 030236), 300 nM GST-tagged protein, Alexa Fluor 488 anti-GST; buffer, salt, pH and temperature not stated (as in Berger); high values mean tight binding. To be noted: protein: ivt; tags: N-terminal GST; dsDNA, one strand shown. Summed up:
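Duplicate protein binding microarrays (universal 'all 10-mer', 8×60K format) were incubated with GST-tagged homeodomains at 300 nM final concentration. Binding was quantified as 8-mer E-scores with the Universal PBM Analysis Suite.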
Turning to ATCATTAC, the binding signal is 0.295 ± 0.0265 E-score. For the sequence CTAACACC, the binding signal amounted to 0.213 ± 0.0035 E-score. Turning to CCGGTAGA, the binding signal is 0.151 ± 0.0265 E-score.

As to AGTATCAC, the binding signal worked out at 0.464 ± 0.0196 E-score.

Take ATCTACTG: the binding signal amounted to 0.22 ± 0.0235 E-score. Turning to TATTAAAA, the binding signal came out at 0.18 ± 0.0684 E-score. For the sequence CGTATCTC, the binding signal is 0.378 ± 0.00747 E-score.

For the sequence CCAGATAA, the binding signal is 0.234 ± 0.0252 E-score.

In the case of GCATACGA, the binding signal worked out at 0.157 ± 0.0596 E-score. As to GTGATCCA, the binding signal came out at 0.377 ± 0.0369 E-score. The result for GCATACCC reads 0.289 ± 0.0463 E-score. On to CGGATTGC, for which the binding signal was 0.23 ± 0.0242 E-score.

As to AGGTATAG, the binding signal is 0.262 ± 0.0777 E-score.

As for ATCGCTGG, the binding signal is 0.23 ± 0.00422 E-score. The result for GGGATCAC reads 0.445 ± 0.0186 E-score. As to AACCTATA, the binding signal was 0.205 ± 0.0654 E-score. On to GATCCCTA, for which the binding signal is 0.3831 ± 0.000778 E-score. On to GTATTGTA, for which the binding signal is 0.272 ± 0.0188 E-score. The result for AGAATGAT reads 0.216 ± 0.0443 E-score; that for TATTGAGA, 0.237 ± 0.0198 E-score. With ATCAGGTA, the binding signal turned out to be 0.2929 ± 0.00141 E-score. As for AATATGAT, the binding signal stood at 0.309 ± 0.00824 E-score. For CAGCTATC, the binding signal amounted to 0.25 ± 0.0918 E-score. Take CCGCTATA: the binding signal was 0.176 ± 0.0395 E-score. For the sequence TCCATACA, the binding signal is 0.166 ± 0.0645 E-score. GGATATCA: the binding signal is 0.487 ± 0.00885 E-score. On to CGATATGC, for which the binding signal stood at 0.428 ± 0.00624 E-score. The same measure for ACACCGCT: 0.224 ± 0.00469 E-score. On to CTATCCTC, for which the binding signal stood at 0.282 ± 0.0379 E-score.

Turning to AGTACACC, the binding signal came out at 0.209 ± 0.0287 E-score. On to ATCCGATC, for which the binding signal amounted to 0.43 ± 0.0245 E-score. AGACCGAT: the binding signal turned out to be 0.179 ± 0.0125 E-score. Consider GAGTAATA, for which the binding signal is 0.204 ± 0.00279 E-score. Take CGCGATAC: the binding signal came out at 0.458 ± 0.000728 E-score.

Take TATCTACA: the binding signal was found to be 0.167 ± 0.0212 E-score. As for CCGTATCC, the binding signal was determined as 0.438 ± 0.0211 E-score. The result for AGCGATAC reads 0.453 ± 0.01 E-score; that for ACATACCC, 0.194 ± 0.0165 E-score. Regarding GGTCATGA, the binding signal was 0.169 ± 0.033 E-score. Turning to TACAGATA, the binding signal was 0.267 ± 0.0119 E-score.

With GAGTTATC, the binding signal came out at 0.248 ± 0.0177 E-score.

As for AGACGGCA, the binding signal is 0.197 ± 0.0126 E-score. With AAGAGATA, the binding signal worked out at 0.235 ± 0.141 E-score. For GATATTGC, the binding signal came out at 0.323 ± 0.0993 E-score. In the case of GGTGTTGA, the binding signal turned out to be 0.258 ± 0.0174 E-score. Turning to GAAAGATA, the binding signal was found to be 0.324 ± 0.096 E-score. Turning to AAAGTATC, the binding signal was 0.413 ± 0.0634 E-score. ATATCTGA: the binding signal came out at 0.356 ± 0.0383 E-score.

For the sequence ATCACTTG, the binding signal was 0.29 ± 0.0319 E-score.

In the case of CCATCTCA, the binding signal was found to be 0.164 ± 0.00629 E-score. Take GACACGTA: the binding signal was 0.211 ± 0.0335 E-score.

With ACACCGGG, the binding signal is 0.301 ± 0.000651 E-score. For GAGTATCC, the binding signal turned out to be 0.4205 ± 0.00087 E-score. Consider ATACATTG, for which the binding signal turned out to be 0.218 ± 0.012 E-score. In the case of CTCAGGTA, the binding signal came out at 0.16 ± 0.0411 E-score. Consider CCAATACC, for which the binding signal stood at 0.324 ± 0.0157 E-score. On to ATCCGATA, for which the binding signal amounted to 0.466 ± 0.00646 E-score.

Turning to ATATCGTA, the binding signal was found to be 0.402 ± 0.0509 E-score. As to CGAATACC, the binding signal turned out to be 0.233 ± 0.0485 E-score. As to ATCTCACC, the binding signal came out at 0.335 ± 0.0374 E-score.

For ATCCCAGG, the binding signal was found to be 0.246 ± 0.0889 E-score.

Take ACGAATAT: the binding signal was 0.179 ± 0.047 E-score. Regarding ATCATGTC, the binding signal is 0.295 ± 0.0201 E-score. Take CTATCCTA: the binding signal turned out to be 0.198 ± 0.0137 E-score. Turning to GATCTGCA, the binding signal came out at 0.258 ± 0.0208 E-score. On to GTGATCGA, for which the binding signal stood at 0.159 ± 0.103 E-score. In the case of AGGGTGTA, the binding signal was determined as 0.313 ± 0.048 E-score.

Regarding ATCAAGCA, the binding signal was found to be 0.174 ± 0.047 E-score. Turning to AGTATATG, the binding signal amounted to 0.207 ± 0.0381 E-score. As for GATATCAA, the binding signal was found to be 0.453 ± 0.0358 E-score.

Regarding GCTATCCA, the binding signal amounted to 0.204 ± 0.0406 E-score. Consider CATTGATA, for which the binding signal was 0.391 ± 0.0167 E-score.

As to TCATGGGA, the binding signal stood at 0.153 ± 0.0225 E-score. The same measure for AGATCCAA: 0.204 ± 0.00278 E-score. Take GTAGTATA: the binding signal is 0.267 ± 0.0665 E-score. Regarding CGCGACAC, the binding signal worked out at 0.254 ± 0.0327 E-score. The same measure for CCTGGATC: 0.251 ± 0.0575 E-score. Regarding CTATCAAG, the binding signal is 0.155 ± 0.0723 E-score. The result for GCTTAATA reads 0.169 ± 0.0471 E-score; that for ACTTACCG, 0.152 ± 0.00235 E-score; that for CGTAGATA, 0.23 ± 0.0417 E-score. The same measure for CCCATCCC: 0.154 ± 0.0727 E-score; for CCCCTCTC: 0.161 ± 0.0741 E-score.

Consider ACTATCTC, for which the binding signal is 0.209 ± 0.0851 E-score.

For ACGGTGTA, the binding signal is 0.255 ± 0.00781 E-score.

Turning to CGTACACC, the binding signal turned out to be 0.205 ± 0.0267 E-score.

Values taken from PMC10668032, “Altered binding affinity of SIX1-Q177R correlates with enhanced WNT5A and WNT pathway effector expression in Wilms tumor”.
